PubChem BioAssay (EPA / NIEHS)
Where “and” joins values, the source holds several entries; their conditions need not be identical. Equal values may be shown once. Records with an inconclusive call do not appear. Some compounds were tested as several samples or in several runs, with calls that do not always agree. Calls of active or inactive are those of the source. Rule for the calls, unless noted: active = hit-call score of the fitted dose curve at least 0.9, where 1 is the maximum; inactive = score below 0.9.

What was measured:
[1] = read-out: Monocyte Chemoattractant Protein-1 (MCP1), CCL2 (gene 6347); assay: BSK_SAg_MCP1: BioMAP Diversity Plus: SAg Assay for Monocyte Chemoattractant Protein-1 (MCP1) Biomarker Activity (AID 2283090); details: primary human HUVEC with PBMC; actives raise or lower the signal
In short: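 Values derive from bidirectional fitting of ELISA-measured MCP1 against DMSO controls. Readings were taken 24 h after dosing human vascular endothelial cells co-cultured with peripheral blood mononuclear cells under superantigen stimulation.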

[2] = read-out: E-selectin (Homo sapiens) (UniProt P16581); assay: BSK_SAg_Eselectin: BioMAP Diversity Plus: SAg Assay for Eselectin Biomarker Activity (AID 2283091); details: primary human HUVEC with PBMC; actives raise or lower the signal
In short: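 HUVEC co-cultured with PBMC, compound dosed then read at 24 h; E-selectin measured by ELISA. Activity fitted bidirectionally against DMSO as negative control and baseline.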

[3] = read-out: Monokine induced gamma interferon (MIG), CXCL9 (gene 4283); assay: BSK_SAg_MIG: BioMAP Diversity Plus: SAg Assay for Monokine induced gamma interferon (MIG) Biomarker Activity (AID 2283092); details: primary human HUVEC with PBMC; actives raise or lower the signal
In short: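 ELISA readout of MIG/CXCL9; primary human umbilical vein endothelial cells co-cultured with peripheral blood mononuclear cells; 24 h post-dose; gain/loss fit vs DMSO baseline.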

[4] = BSK_SAg_PBMCCytotoxicity: PBMC Cytotoxicity Assessment in the BioMAP Diversity Plus: SAg Assay (AID 2283093); details: primary human HUVEC with PBMC;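 note: fitted both ways against DMSO so a hit may be loss or gain of signal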;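 for AC50: PBMC superantigen activated with SEB plus TSST-1 one hour after compound addition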
In short: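 PBMC viability by Alamar Blue reduction, fluorescence read at 546/580 nm after 6 h dye exposure. Cells were dosed 1 h before SEB plus TSST-1 activation (20 ng/mL final each), then held 90 h; endothelial/PBMC human co-culture.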

[5] = read-out: Interleukin-8 (IL8), CXCL8 (gene 3576); assay: BSK_SAg_IL8: BioMAP Diversity Plus: SAg Assay for Interleukin-8 (IL8) Biomarker Activity (AID 2283094); details: primary human HUVEC with PBMC; actives raise or lower the signal
In short: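 Chemicals were dosed onto a human endothelial–PBMC co-culture, and IL-8 was quantified by ELISA after 24 h. Both increases and decreases were fitted relative to DMSO.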

[6] = BSK_SAg_Proliferation: Cell Proliferation Assessment in the BioMAP Diversity Plus: SAg Assay (AID 2283095); details: primary human HUVEC with PBMC;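 note: relative cell number as total protein by SRB absorbance in sub-confluent culture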
In short: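 Absorbance of sulforhodamine B at 560 nm reports total protein in a human vascular endothelial/PBMC co-culture after 96 h chemical exposure. Gain or loss of signal is fitted in both directions against DMSO.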

[7] = BSK_SAg_SRB: Viability Assessment in the BioMAP Diversity Plus: SAg Assay (AID 2283096); details: primary human HUVEC with PBMC;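 note: cells read one day after compound addition; hits may be either gain or loss of signal compared with DMSO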
In short: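 Compounds were added to a human vascular co-culture of umbilical vein endothelium and PBMC. After 24 h, parallel cultures were fixed with 10% TCA, stained with 0.1% sulforhodamine B and read at 560 nm. Gain or loss of signal was fitted relative to DMSO.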

[8] = biological target: human CYP19A1, CYP19A1 (gene 1588) (UniProt P11511); assay: NVS_ADME_hCYP19A1: NovaScreen (NVS) CYP450-related Enzyme Activity (ADME) Assay for human CYP19A1 (AID 2283098; active = hit-call score of the fitted dose curve at least 0.9, where 1 is the maximum;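 for AC50: potency for inhibitors seen as loss of fluorescent enzyme signal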)
Chain of human CYP19A1, CYP19A1 (gene 1588) (P11511 whole entry, looked up): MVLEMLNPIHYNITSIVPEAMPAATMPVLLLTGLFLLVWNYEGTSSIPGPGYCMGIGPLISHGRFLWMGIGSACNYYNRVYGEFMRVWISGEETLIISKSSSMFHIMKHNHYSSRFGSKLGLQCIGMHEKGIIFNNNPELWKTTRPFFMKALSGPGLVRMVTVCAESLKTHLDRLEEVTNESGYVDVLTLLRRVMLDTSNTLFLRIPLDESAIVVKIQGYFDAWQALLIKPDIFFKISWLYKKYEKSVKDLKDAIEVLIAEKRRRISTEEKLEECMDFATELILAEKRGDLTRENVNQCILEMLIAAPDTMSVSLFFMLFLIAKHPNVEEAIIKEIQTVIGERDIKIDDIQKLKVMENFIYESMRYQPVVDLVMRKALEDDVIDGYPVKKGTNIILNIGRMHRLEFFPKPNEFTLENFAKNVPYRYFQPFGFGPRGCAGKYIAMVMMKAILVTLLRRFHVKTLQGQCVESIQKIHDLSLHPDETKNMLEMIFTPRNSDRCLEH
In short: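 Fluorescence intensity read-out; activity taken as signal loss relative to acetonitrile vehicle. Extracted enzyme, specific substrate, no cells, 0.5 h exposure. Duplicate single-point screen at 10 uM, then concentration–response follow-up for actives.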

[9] = biological target: Cytochrome P450 2C19 (Homo sapiens) (UniProt P33261); assay: NVS_ADME_hCYP2C19: NovaScreen (NVS) CYP450-related Enzyme Activity (ADME) Assay for human CYP2C19 (AID 2283113; active = hit-call score of the fitted dose curve at least 0.9, where 1 is the maximum;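 for AC50: potency for inhibition seen as loss of fluorescent signal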)
In short: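 Cell-free assay of recombinant human CYP2C19 expressed in insect cells, with a fluorogenic substrate; fluorescence intensity read 1 hour after dosing. Loss of signal relative to acetonitrile negative control indicates inhibition. Primary screen at 10 uM in duplicate, then concentration series.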

[10] = biological target: human CYP2A6, CYP2A6 (gene 1548) (UniProt P11509); assay: NVS_ADME_hCYP2A6: NovaScreen (NVS) CYP450-related Enzyme Activity (ADME) Assay for human CYP2A6 (AID 2283099; active = hit-call score of the fitted dose curve at least 0.9, where 1 is the maximum)
Chain of human CYP2A6, CYP2A6 (gene 1548) (P11509 whole entry, looked up): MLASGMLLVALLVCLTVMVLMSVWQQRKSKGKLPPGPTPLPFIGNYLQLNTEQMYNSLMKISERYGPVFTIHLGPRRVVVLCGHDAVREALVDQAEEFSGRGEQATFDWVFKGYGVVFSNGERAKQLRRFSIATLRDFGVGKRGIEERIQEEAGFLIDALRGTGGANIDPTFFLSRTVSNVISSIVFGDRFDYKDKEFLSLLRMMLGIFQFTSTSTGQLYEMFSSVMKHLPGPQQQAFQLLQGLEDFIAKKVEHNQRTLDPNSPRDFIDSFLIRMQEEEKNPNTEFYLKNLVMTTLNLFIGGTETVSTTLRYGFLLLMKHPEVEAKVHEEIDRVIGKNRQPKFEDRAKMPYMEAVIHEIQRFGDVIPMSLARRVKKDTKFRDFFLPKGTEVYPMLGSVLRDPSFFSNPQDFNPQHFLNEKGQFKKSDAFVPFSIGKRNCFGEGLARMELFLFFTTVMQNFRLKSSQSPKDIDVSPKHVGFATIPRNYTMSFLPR
In short: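 Cell-free fluorescence readout of recombinant human CYP2A6 expressed in insect cells, read 0.5 h after dosing; loss of signal versus acetonitrile negative control. Primary screen in duplicate at 10 uM; actives re-run in concentration-response up to 20 uM.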

[11] = biological target: human CYP2B6, CYP2B6 (gene 1555) (UniProt P20813); assay: NVS_ADME_hCYP2B6: NovaScreen (NVS) CYP450-related Enzyme Activity (ADME) Assay for human CYP2B6 (AID 2283101; active = hit-call score of the fitted dose curve at least 0.9, where 1 is the maximum)
Chain of human CYP2B6, CYP2B6 (gene 1555) (P20813 whole entry, looked up): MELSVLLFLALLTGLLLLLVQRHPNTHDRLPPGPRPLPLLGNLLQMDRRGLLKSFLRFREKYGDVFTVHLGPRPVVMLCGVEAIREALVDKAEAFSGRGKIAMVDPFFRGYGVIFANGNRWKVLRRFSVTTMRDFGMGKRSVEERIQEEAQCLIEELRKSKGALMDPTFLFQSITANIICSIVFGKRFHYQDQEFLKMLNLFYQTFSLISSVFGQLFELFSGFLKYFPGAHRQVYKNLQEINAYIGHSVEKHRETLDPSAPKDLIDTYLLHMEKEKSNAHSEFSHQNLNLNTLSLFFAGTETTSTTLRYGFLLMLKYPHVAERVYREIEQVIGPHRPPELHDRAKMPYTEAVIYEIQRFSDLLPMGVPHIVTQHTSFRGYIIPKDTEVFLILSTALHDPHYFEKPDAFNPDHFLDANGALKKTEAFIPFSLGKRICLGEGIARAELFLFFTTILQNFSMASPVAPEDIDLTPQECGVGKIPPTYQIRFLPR
In short: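 Fluorescence-based enzyme activity of recombinant human CYP2B6, measured 1 h post-dose against acetonitrile vehicle baseline. Screened at a single concentration of 10 uM in duplicate before concentration-response follow-up.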

[12] = biological target: Cytochrome P450 3A4 (Homo sapiens) (UniProt P08684); assay: NVS_ADME_hCYP3A4: NovaScreen (NVS) CYP450-related Enzyme Activity (ADME) Assay for human CYP3A4 (AID 2283110; active = hit-call score of the fitted dose curve at least 0.9, where 1 is the maximum)
Chain of Cytochrome P450 3A4 (Homo sapiens) (P08684 whole entry, looked up): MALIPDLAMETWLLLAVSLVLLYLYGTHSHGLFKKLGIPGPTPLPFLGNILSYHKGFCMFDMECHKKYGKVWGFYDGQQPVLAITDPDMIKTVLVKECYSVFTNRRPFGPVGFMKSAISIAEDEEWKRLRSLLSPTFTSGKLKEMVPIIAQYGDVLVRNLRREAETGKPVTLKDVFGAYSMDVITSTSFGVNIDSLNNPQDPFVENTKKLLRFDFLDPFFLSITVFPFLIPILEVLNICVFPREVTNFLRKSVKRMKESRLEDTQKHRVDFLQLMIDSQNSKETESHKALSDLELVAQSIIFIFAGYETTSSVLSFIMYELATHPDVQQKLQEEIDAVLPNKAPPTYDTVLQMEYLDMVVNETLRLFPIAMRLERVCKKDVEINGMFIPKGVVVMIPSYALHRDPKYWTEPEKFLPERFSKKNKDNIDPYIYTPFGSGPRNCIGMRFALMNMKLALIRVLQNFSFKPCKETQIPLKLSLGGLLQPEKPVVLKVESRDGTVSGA
In short: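 Recombinant CYP3A4 from insect cells, fluorescence enzyme read-out, 0.33 h after chemical addition. Acetonitrile = negative control/baseline. Primary HTS: 10 uM in duplicate; actives re-tested in concentration series.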

[13] = biological target: human CYP4F12, CYP4F12 (gene 66002) (UniProt Q9HCS2); assay: NVS_ADME_hCYP4F12: NovaScreen (NVS) CYP450-related Enzyme Activity (ADME) Assay for human CYP4F12 (AID 2283111; active = hit-call score of the fitted dose curve at least 0.9, where 1 is the maximum)
Chain of human CYP4F12, CYP4F12 (gene 66002) (Q9HCS2 whole entry, looked up): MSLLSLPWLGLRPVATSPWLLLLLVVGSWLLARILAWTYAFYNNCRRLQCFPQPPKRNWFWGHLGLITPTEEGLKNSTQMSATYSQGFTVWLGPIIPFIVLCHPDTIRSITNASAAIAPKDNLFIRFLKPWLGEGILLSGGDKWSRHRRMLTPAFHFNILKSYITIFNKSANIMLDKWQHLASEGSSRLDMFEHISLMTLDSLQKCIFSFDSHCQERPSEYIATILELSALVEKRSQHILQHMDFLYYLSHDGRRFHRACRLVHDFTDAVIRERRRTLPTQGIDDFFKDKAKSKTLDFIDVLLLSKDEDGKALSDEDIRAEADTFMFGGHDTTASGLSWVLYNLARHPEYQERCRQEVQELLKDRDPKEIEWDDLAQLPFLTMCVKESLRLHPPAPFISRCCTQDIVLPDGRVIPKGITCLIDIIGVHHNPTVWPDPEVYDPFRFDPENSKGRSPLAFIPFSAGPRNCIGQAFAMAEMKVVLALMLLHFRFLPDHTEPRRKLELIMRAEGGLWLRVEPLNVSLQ
In short: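 Recombinant enzyme with a fluorescent substrate, signal read at 0.5 h post-dose; activity loss analysed relative to acetonitrile. Compounds first run in duplicate at 10 uM, with follow-up concentration-response testing of actives.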

[14] = biological target: human CYP2C9, CYP2C9 (gene 1559) (UniProt P11712); assay: NVS_ADME_hCYP2C9: NovaScreen (NVS) CYP450-related Enzyme Activity (ADME) Assay for human CYP2C9 (AID 2283108; active = hit-call score of the fitted dose curve at least 0.9, where 1 is the maximum)
Chain of human CYP2C9, CYP2C9 (gene 1559) (P11712 whole entry, looked up): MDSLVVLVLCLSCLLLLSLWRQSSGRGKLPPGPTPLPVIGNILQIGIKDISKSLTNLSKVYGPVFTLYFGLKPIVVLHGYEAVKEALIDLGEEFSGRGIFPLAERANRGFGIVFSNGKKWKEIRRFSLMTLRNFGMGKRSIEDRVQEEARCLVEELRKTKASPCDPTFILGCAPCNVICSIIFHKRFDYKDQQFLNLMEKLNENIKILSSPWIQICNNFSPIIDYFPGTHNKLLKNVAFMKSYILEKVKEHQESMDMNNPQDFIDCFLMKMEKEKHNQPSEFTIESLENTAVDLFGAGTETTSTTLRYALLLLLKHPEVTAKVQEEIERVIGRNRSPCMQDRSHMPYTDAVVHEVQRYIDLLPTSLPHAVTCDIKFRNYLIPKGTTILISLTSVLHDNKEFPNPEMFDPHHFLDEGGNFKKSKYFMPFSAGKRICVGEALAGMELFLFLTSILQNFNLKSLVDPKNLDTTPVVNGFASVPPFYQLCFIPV
In short: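 Recombinant human CYP2C9 expressed in SF9 cells, fluorogenic substrate, fluorescence read 0.75 h after dosing. Chemicals first run in duplicate at 10 uM, with actives followed in concentration series; loss of signal versus acetonitrile baseline.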

[15] = biological target: human CYP1A2, CYP1A2 (gene 1544) (UniProt P05177); assay: NVS_ADME_hCYP1A2: NovaScreen (NVS) CYP450-related Enzyme Activity (ADME) Assay for human CYP1A2 (AID 2283102; active = hit-call score of the fitted dose curve at least 0.9, where 1 is the maximum;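 note: potency for inhibition since loss of fluorescence marks reduced CYP1A2 activity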)
Chain of human CYP1A2, CYP1A2 (gene 1544) (P05177 whole entry, looked up): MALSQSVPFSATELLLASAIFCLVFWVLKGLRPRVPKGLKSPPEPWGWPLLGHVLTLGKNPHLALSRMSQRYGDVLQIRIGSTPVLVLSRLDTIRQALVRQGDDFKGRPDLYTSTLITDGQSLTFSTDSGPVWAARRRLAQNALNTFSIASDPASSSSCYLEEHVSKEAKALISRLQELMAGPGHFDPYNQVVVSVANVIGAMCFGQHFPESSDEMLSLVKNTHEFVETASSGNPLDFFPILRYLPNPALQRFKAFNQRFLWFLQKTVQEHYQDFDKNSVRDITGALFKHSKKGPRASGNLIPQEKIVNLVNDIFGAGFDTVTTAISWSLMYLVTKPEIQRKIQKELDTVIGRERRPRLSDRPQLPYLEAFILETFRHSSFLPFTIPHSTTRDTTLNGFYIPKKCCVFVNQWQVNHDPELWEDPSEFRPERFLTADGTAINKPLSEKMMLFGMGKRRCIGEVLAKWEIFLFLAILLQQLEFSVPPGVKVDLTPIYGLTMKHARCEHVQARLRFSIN
In short: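 Cell-free recombinant human CYP1A2 expressed in insect cells, with fluorogenic substrate; fluorescence intensity read 0.5 h after dosing. Loss of signal relative to acetonitrile baseline scored. Primary screen in duplicate at 10 uM; actives retested in concentration series.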

[16] = biological target: rat CYP2A1, Cyp2a1 (gene 24894) (UniProt P11711); assay: NVS_ADME_rCYP2A1: NovaScreen (NVS) CYP450-related Enzyme Activity (ADME) Assay for rat CYP2A1 (AID 2283114)
Chain of rat CYP2A1, Cyp2a1 (gene 24894) (P11711 whole entry, looked up): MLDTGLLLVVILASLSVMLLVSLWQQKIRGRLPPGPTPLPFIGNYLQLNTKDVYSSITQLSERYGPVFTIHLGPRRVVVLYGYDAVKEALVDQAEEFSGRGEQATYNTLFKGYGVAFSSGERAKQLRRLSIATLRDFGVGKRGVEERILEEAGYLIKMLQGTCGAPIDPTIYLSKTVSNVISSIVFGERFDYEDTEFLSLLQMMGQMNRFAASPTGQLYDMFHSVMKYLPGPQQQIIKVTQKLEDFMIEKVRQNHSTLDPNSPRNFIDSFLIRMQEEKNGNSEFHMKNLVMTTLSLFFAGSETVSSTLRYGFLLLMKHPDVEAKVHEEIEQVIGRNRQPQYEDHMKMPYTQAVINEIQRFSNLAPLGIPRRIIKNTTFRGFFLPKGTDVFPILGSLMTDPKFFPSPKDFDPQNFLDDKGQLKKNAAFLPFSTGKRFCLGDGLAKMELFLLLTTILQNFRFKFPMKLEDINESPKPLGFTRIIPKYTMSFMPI
In short: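 Cell-free fluorescence enzyme-activity read on recombinant rat CYP2A1, taken 0.75 h post-dosing. Compounds were screened in duplicate at 10 uM, then hits tested in concentration series (max 20 uM); inhibition scored relative to acetonitrile baseline.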

Measured: AC50

Chain of E-selectin (Homo sapiens) (P16581 whole entry, looked up): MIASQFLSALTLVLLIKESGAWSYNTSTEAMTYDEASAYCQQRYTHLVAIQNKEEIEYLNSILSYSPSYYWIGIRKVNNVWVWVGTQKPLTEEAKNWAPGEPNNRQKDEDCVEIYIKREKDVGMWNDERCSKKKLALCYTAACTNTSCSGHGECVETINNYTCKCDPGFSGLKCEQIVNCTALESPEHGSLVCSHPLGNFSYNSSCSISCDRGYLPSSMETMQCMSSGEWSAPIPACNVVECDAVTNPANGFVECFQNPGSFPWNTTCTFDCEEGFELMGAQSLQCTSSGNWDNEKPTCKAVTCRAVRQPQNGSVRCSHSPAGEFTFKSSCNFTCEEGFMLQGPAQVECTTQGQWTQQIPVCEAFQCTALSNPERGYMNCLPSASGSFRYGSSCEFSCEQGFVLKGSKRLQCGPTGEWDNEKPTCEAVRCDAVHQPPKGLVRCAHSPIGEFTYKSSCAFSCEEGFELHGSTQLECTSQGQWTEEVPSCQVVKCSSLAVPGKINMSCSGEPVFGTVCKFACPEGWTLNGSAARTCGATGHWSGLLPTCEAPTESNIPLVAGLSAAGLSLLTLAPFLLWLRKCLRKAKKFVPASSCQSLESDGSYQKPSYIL

OCC(F)(F)OC(F)(F)C(F)(F)OC(F)(F)C(F)(F)OC(F)(F)F
active: [1] 45.9 µM and 24.8 µM | [2] 39.4 µM and 45.2 µM | [4] 15.3 µM and 21.2 µM | [5] 43.9 µM and 43.4 µM | [6] 39 µM and 21 µM | [7] 30 µM
inactive: [3] | [7]

CCCCCCCc1ccc(O)cc1
active: [1] 36 µM | [2] 31.6 µM | [3] 37.2 µM | [4] 27.5 µM | [5] 33.1 µM | [6] 18.8 µM | [7] 37.1 µM | [8] 5.15 µM
inactive: [8] | [9]

CN(C)C(=O)Cl
inactive: [1] | [2] | [3] | [4] | [5] | [6] | [7] | [10]

O=S(=O)(F)C(F)(F)C(F)(F)C(F)(F)C(F)(F)C(F)(F)C(F)(F)C(F)(F)C(F)(F)F
inactive: [1] | [2] | [3] | [4] | [5] | [6] | [7]

COC(=O)C(F)(F)C(F)(F)OC(F)(C(F)(F)F)C(F)(F)OC(F)=C(F)F (stereo unspecified)
inactive: [1] | [2] | [3] | [4] | [5] | [6] | [7]

CCOP(=S)(OCC)SCSc1ccc(Cl)cc1
inactive: [3] | [7]
active: [1] 20 µM | [2] 20 µM | [4] 13 µM | [5] 20 µM | [6] 14.2 µM

O=C(O)C(Cl)Cl
inactive: [1] | [2] | [3] | [4] | [5] | [6] | [7]

Cc1ccc([N+](=O)[O-])cc1C
inactive: [1] | [2] | [3] | [4] | [5] | [6] | [7] | [8]
active: [9] 2.77 µM

ClC(Cl)c1ccccc1
inactive: [1] | [2] | [3] | [4] | [5] | [6] | [7]

CC(C)(C)c1ccccc1OP(=O)(Oc1ccccc1)Oc1ccccc1
active: [1] 27.7 µM | [2] 20 µM | [3] 34.6 µM | [4] 33.2 µM | [5] 20 µM | [6] 10.8 µM | [7] 30.7 µM

N#Cc1c(-c2ccc(Cl)cc2)[nH]c(C(F)(F)F)c1Br
active: [1] 1.53 µM | [2] 0.267 µM | [3] 2.85 µM | [4] 5.4 µM | [5] 0.178 µM | [6] 1.86 µM | [7] 4.34 µM

C=CC(=O)OCC(CC)(COC(=O)C=C)COC(=O)C=C
active: [1] 2.6 µM | [2] 1.36 µM | [3] 3.36 µM | [4] 2.93 µM | [5] 1.7 µM | [6] 0.587 µM | [7] 3.38 µM | [9] 2.4 µM

CCC(C)(C)c1ccc(O)cc1
inactive: [1] | [2] | [3] | [4] | [5] | [6] | [7] | [10]
active: [11] 10 µM

CCOC(=O)c1ccccc1C(=O)OCC
inactive: [1] | [2] | [3] | [4] | [5] | [6] | [7] | [12]

CCC1(c2ccccc2)C(=O)N=C(O)NC1=O (stereo unspecified)
inactive: [1] | [2] | [3] | [4] | [5] | [6] | [7] | [13]

CC(C)(C)c1ccc(O)cc1
inactive: [1] | [2] | [3] | [5] | [6] | [7]

CCNc1nc(Cl)nc(NC(C)(C)C)n1
active: [1] 6.26 µM | [9] 6.82 µM
inactive: [2] | [3] | [4] | [5] | [6] | [7]

CC(Cc1ccc(OCC(=O)O)cc1)NCC(O)c1csc(C(F)(F)F)n1 (stereo unspecified)
inactive: [1] | [2] | [3] | [4] | [5] | [6] | [7] | [9]

ClC1=C(Cl)C2(Cl)C3C(Cl)C(Cl)CC3C1(Cl)C2(Cl)Cl (stereo unspecified)
active: [1] 33.6 µM | [2] 32.3 µM | [3] 34.4 µM | [4] 13.8 µM | [5] 34.7 µM | [6] 7.61 µM | [7] 31.1 µM | [11] 5.2 µM | [9] 6.11 µM

CCOP(=S)(OCC)SCn1nnc2ccccc2c1=O
inactive: [1] | [3] | [4] | [5] | [6] | [7]
active: [2] 15.9 µM | [14] 1.43 µM | [9] 3.57 µM

CO/N=C(/C(=O)OC)c1ccccc1COc1ccccc1C
active: [15] 9.98 µM | [14] 6.5 µM | [9] 2.85 µM | [16] 4.24 µM
